Bioassay records (PubChem)
Shown are actives, neighbours in structure and some others; about 5.7% of the full set was active somewhere.
KB-3-1 cytotox: KB-3-1 parental cell cytotoxicity. Potency, µM (series often up to 46.1 µM), most hits filed as cytotoxic. 1.4% of 400,000 active. KB-3-1 viability, CellTiter-Glo ATP luminescence, 72 h; also: nearly all actives have a fitted effect of over 60% in size
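Cytotoxicity in the drug-sensitive parental line KB-3-1 was scored as loss of CellTiter-Glo luminescence following 72 h incubation with compound. Values come from curve fitting of normalized concentration-response data.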
HT1080NT lethal: kills 2HG-producing HT-1080-NT fibrosarcoma cells | HT-1080-NT fibrosarcoma viability, CellTiter-Glo ATP luminescence, 48 h | Potency, µM (top dose mostly 46.1 µM), inactives show at the top dose activity, negative = less viability, most hits filed as cytotoxic | 1.6% of 360,000 active | AID 686970;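 also: NT is the 2HG producing partner of a matched IDH1 knockdown line; 0% = DMSO-treated cells and -100% = media-only wells without cells; nearly all actives have a fitted effect of over 55% in size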
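Viability by CellTiter-Glo luminescence after 48 h compound exposure at 37C of HT-1080-NT cells (750/well, RPMI, 5% FBS). % activity scaled between DMSO wells and medium-only wells, then curve-fitted and categorized by curve class.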
HT1080 IDH1KD tx: toxicity to HT-1080 IDH1 knockdown cells (counter line); HT-1080 IDH1 knockdown viability, ATP luminescence, 48 h; Potency, µM (titrated, usually from 46.1 µM), inactives show at the highest dose activity, negative = toxicity, actives largely listed as cytotoxic; 2% of 360,000 active; AID 686971;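 also: 0% = DMSO wells and -100% = cell-free medium wells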
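CellTiter-Glo luminescence after 48 h compound exposure at 37 degrees C of IDH1-knockdown HT-1080 cells in 5% FBS RPMI. %Activity scaled between DMSO wells and cell-free media wells, with curves fitted and assigned curve classes.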
KB-V1 cytotox: kills drug-selected multidrug resistant KB-V1 cells. Potency, µM (titrated, usually from 46.1 µM), actives largely listed as cytotoxic. KB-V1 MDR cells viability, CellTiter-Glo, 72 h. AID 1347076. 3.4% of 400,000 active; also: nearly all actives have a fitted effect of over 60% in size
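Potencies derive from concentration-effect curves fitted to normalized luminescence (CellTiter-Glo) of KB-V1 cells treated for 72 h at 37 degrees C in phenol-red-free DMEM containing 10% FBS.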
Active calls of the source: *; i = inactive; ? = inconclusive; . = no result given; [ ] = remark or other dose. Calls follow the shape of the dose curve; as a rule, active = well fitted curve in the direction sought with a large enough effect; inconclusive = small, poorly fitted or top-dose-only effect, or another doubt; inactive = no such curve, though single readings can be large; an effect the other way counts as inactive or inconclusive. Unless noted, % is scaled to controls: 0 for no effect and ±100 for the full control effect; potency is read from the fitted curve at half-maximal effect.

SMILES | KB-3-1 cytotox | HT1080NT lethal | HT1080 IDH1KD tx | KB-V1 cytotox
Cc1ccc(/C=N/NC(=O)CN2CCN(S(=O)(=O)c3ccc(Br)cc3)CC2)s1 | i | 4.4% | 8.4% | ?
O=C(NCc1ccco1)C1CCN(C(=O)N2CCOc3ccccc32)CC1 | i | . | . | i
Cc1cccc(N2CCN(C(=O)c3cn(C4CCCCC4)c(=O)c4c3c3ccccc3n4C)CC2)c1C | i | . | . | i
O=[N+]([O-])c1ccc(NC(=S)NCCc2ccc(F)cc2)cc1 | ? | ? | 23.1µM* | i
CCOc1cc(C(=O)Nc2ccc3oc(-c4ccc(CC)cc4)nc3c2)cc(OCC)c1OCC | i | . | . | i
COc1ccc(N2C(=O)C(CC(=O)Nc3ccc(F)cc3)N(CCC3=CCCCC3)C2=O)cc1 (stereo unspecified) | i | . | . | i
COc1ccc(CNC(=O)CC(c2ccc(OC)c(OC)c2)N2Cc3ccccc3C2=O)cc1 (stereo unspecified) | i | . | . | i
COC(=O)c1c(SC)nc2ccccc2c1OCc1cccc(C)c1 | i | . | . | ?
O=C(O)c1ccccc1Nc1ccccc1C(=O)O | i | -9.5%[9.24 µM] | -13.5% | i
CC(=O)c1ccc(N2CCN(S(=O)(=O)c3c(C)nc4sc(C)cn4c3=O)CC2)cc1 | i | . | . | i
O=C(CSc1nc(-c2ccccc2)cn1-c1ccccc1F)Nc1ccc(F)cc1 | i | . | . | i
COCCn1c(SCC(=O)Nc2ccc(S(N)(=O)=O)cc2)nc2ccccc21 | i | -4.9% | -0.7% | i
Cc1nnc(N/N=C/c2cc(C)n(-c3ccc(F)cc3)c2C)n1N | i | 23.1µM* | ? | i
COc1cccc(C2C(C(=O)Nc3ccccc3OC)=C(C)Nc3nc(-c4ccco4)nn32)c1 (stereo unspecified) | i | . | . | i
CCn1c(=NC(=O)c2ccc(S(=O)(=O)N3CCCCC3)cc2)sc2cccc(OC)c21 | i | . | . | i
C/C(N)=C(/C#N)C(=O)CSc1nnc(SCc2ccc(Cl)cc2)s1 | i | -17.1% | 20.6µM* | ?
O=[N+]([O-])c1cc(Cl)cc2c1nc(NCCO)c1ccccc12 | 18.4µM* | ? | ? | ?
O=C(NCc1nnc(SCC(=O)N2CCCc3ccccc32)n1-c1ccccc1)c1cccc2ccccc12 | ? | -15.1% | -28.5% | 16.4µM*
CC(=O)Nc1cc(-c2cccc(C(=O)NCCO)c2)cn2c(-c3ccc(F)cc3)cnc12 | i | ? | -25.6% | i
O=C1CC(Sc2nnc(-c3ccccc3O)o2)C(=O)N1c1ccccc1 (stereo unspecified) | i | ? | 4.47µM* | i
Cc1c(Cl)c(C(=O)NC2C3CC4CC(C3)CC2C4)nn1C (stereo unspecified) | i | 8.7% | -19.3% | 14.6µM*
COC(=O)CSc1nnc(-c2ccccn2)n1Cc1ccco1 | i | 3.5% | 8.6% | i
COc1ccccc1NC(=O)C1=C(C)Nc2nc(SCc3ccccc3Cl)nn2C1c1ccccn1 (stereo unspecified) | i | . | . | i
COc1ccc([C@H]2C[C@H](O)[C@@H](n3cc(-c4ccc(F)cc4)nn3)CN2CC2CCCCC2)cc1 | ? | 20.5% | 6.5% | ?
Cc1ccc2cc(C#N)c(NCCNC(=O)C3CCC3)nc2c1C | ? | -1.3% | -0.3% | 14.6µM*
SMILES | KB-3-1 cytotox | HT1080NT lethal | HT1080 IDH1KD tx | KB-V1 cytotox
CC(C)=CC(O)C/C(C)=C/COc1ccc2ccc(=O)oc2c1 (stereo unspecified) | 5.8µM* | 23.1µM* | ? | 13µM*
O=C1CC(c2cccc([N+](=O)[O-])c2)c2c(ccc3ccccc23)N1 (stereo unspecified) | ? | ? | 11.6µM* | 5.8µM*
O=C(c1ccc(Cl)cc1)N1CCN(c2ccc(F)cc2)CC1 | i | -1.6% | 12.6% | 16.4µM*
CC(C)(C)c1cc(Cl)ccc1OCCOCCN1CCCC1 | i | 14.6µM* | 18.4µM* | i
C=CCn1c(SCc2nc3ccccc3[nH]2)nnc1-c1ccccn1 | i | -2.2% | 1.6% | i
Cc1cccc(-n2cnc3cc(C(=O)NC4CCCCCC4)ccc32)c1 | i | . | . | ?
Cc1cc(Cl)ccc1OCCCC(=O)NO | ? | 20.6µM* | 20.6µM* | i
O=C(NC(=S)N(CCc1ccccc1)CCc1ccccc1)c1ccco1 | ? | -7.5% | -16.3% | 6.51µM*
COc1ccc(C2=CC(c3c(C)nn(-c4ccccc4)c3Cl)n3nnnc3N2)cc1OC (stereo unspecified) | 16.4µM* | ? | ? | 20.6µM*
COc1ccc(/C=N/NC(=O)c2cccc([N+](=O)[O-])c2)cc1OS(=O)(=O)c1ccc(C)cc1 | ? | ? | ? | 20.6µM*
COc1ccccc1CNC(=O)C(Cc1ccccc1)NS(=O)(=O)c1ccc2c(c1)CCN2C(C)=O (stereo unspecified) | i | . | . | i
NC(=O)Nc1cc(Cl)ccc1Cl | i | 12.8% | 7.8% | i
OB(O)c1ccc(Cl)s1 | i | . | . | i
COC(=O)CCN(c1ccccc1)C(CNS(=O)(=O)c1ccccc1)c1ccccc1 (stereo unspecified) | i | . | . | i
CCc1ccc(NCc2cc3c(C)nn(-c4ccccc4)c3[nH]c2=O)cc1 | i | ? | -19.5% | 18.4µM*
O=C1NC2(CCC3(CC2)OCCO3)NN1c1ccc(Cl)cc1 | ? | ? | 6.51µM* | i
CC1CCc2c(sc3nc(C(C)(C)C)nc(N4CCN(C(=O)CCl)CC4)c23)C1 (stereo unspecified) | ? | 11.6µM* | 4.61µM* | ?
COc1ccc(-c2csc(N(CCCN(C)C)C(=O)c3ccc(Br)cc3)n2)cc1 | i | 20.6µM* | 20.6µM* | ?
O=[N+]([O-])c1cc(S(=O)(=O)NCCN2CCOCC2)ccc1Sc1nnnn1-c1ccccc1 | 13µM* | ? | ? | i
Cc1ccc2c(c1)-c1cc(C)nn1C(c1cc(Br)ccc1O)N2 (stereo unspecified) | ? | . | . | i
COc1ccc(OC)c(S(=O)(=O)Nc2ccc(O)c3ccccc23)c1 | i | 23.1µM* | ? | ?
CS(=O)(=O)N(CC(=O)N1CCCCCC1)c1ccccc1 | i | 7.9% | 6.4% | i
Cc1ccc(C)c(OCCn2cc(/C=C(/C#N)C(=O)NCC3CCCO3)c3ccccc32)c1 (stereo unspecified) | i | -8.0% | -12.1% | 14.6µM*
COC(=O)c1sccc1NC(=O)c1cccc(F)c1 | i | 1.1% | -5.1% | i
CCCCc1c(CCC)c(=N)c2ccccc2n1C | ? | -15.4% | 20.6µM* | i
COc1cc(OC)c(/C=C/c2cc(/C=C/c3c(OC)cc(OC)cc3OC)[n+](C)c3ccccc23)c(OC)c1 | 23.1µM* | . | . | i
CCOC(=O)N1CCC(n2c(SCC(=O)N3CCC(C)CC3)nc3ccccc3c2=O)CC1 | ? | -5.2% | -18.3% | 20.6µM*
COc1cccc(NC(=O)C2CCN(Cc3cnn(-c4ccccc4)c3-n3cccc3)CC2)c1 | ? | -12.9% | -8.7% | ?
Cc1cccc(CN2C(=O)N/C(=C/c3ccc(C)s3)C2=O)c1 | 23.1µM* | -27.3% | ? | 14.6µM*
